The text below walks through data of paper PMC7862700, “An all-to-all approach to the identification of sequence-specific readers for epigenetic DNA modifications on cytosine”.

Assay in all cases: DAPPL (digital affinity profiling via proximity ligation, sequencing); 10 mM Tris-HCl pH 7.5, 50 mM NaCl, 1 mM DTT, 4% glycerol, room temperature, 30 min; GST-TFs on glutathione beads, 16-mer random dsDNA library, 0.1% formaldehyde crosslink after washing; high values mean tight binding
For test [1], the target named is T1, FEV (Homo sapiens, UniProt Q99581 1-238).
T1 sequence: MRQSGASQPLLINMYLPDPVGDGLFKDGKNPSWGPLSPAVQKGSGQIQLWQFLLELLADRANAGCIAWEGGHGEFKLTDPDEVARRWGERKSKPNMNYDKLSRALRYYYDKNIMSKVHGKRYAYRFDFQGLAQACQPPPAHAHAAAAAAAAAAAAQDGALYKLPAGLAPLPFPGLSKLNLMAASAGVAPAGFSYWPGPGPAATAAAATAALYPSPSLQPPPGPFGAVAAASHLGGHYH
The note with it: protein: recombinant; tags: N-terminal GST; dsDNA, one strand shown. Summed up:
(§1)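 Binding signal is defined as a hexamer's read frequency for one factor over its frequency for the tag-only sample. To obtain reads, GST-fused human transcription factors were expressed in yeast, captured on glutathione beads, barcoded with DNA and pooled with that sample. Pools met 200 nmole of a 16-mer random double-stranded DNA library in Tris/NaCl/DTT/glycerol buffer for 30 min at room temperature before washing, 0.1% formaldehyde crosslinking, proximity ligation (BsaI/T4 ligase, 1 h, 37 °C), PCR and Illumina NextSeq500 sequencing.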

Test [2] concerns the target ETV5 (Homo sapiens, UniProt P41161 1-510). The note with it: protein: recombinant; tags: N-terminal GST; dsDNA, one strand shown. Summed up: as §1
Test [3] has as its target HSF1 (Homo sapiens, UniProt Q00613 1-529). Conditions: protein: recombinant; tags: N-terminal GST; chain copies: 3; dsDNA, one strand shown. The method in brief: as §1
The target of test [4] is T2, SPIC (Homo sapiens, UniProt Q8N5J4 1-248).
T2 sequence: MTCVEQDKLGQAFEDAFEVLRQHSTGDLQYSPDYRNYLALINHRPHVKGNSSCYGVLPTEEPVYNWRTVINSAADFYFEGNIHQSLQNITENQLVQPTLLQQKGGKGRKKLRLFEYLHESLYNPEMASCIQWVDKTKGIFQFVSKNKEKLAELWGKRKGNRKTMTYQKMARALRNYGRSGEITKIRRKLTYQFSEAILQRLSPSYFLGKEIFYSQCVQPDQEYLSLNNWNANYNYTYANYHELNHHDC
The note with it: protein: recombinant; tags: N-terminal GST; dsDNA, one strand shown. The method in brief: as §1

The target of test [5] is ELF4 (Homo sapiens, UniProt Q99607 1-663). Conditions: protein: recombinant; tags: N-terminal GST; dsDNA, one strand shown. The method in brief:
as §1

Test [6] addresses T3, ELK4 (Homo sapiens, UniProt P28324-2 1-405).
T3 sequence: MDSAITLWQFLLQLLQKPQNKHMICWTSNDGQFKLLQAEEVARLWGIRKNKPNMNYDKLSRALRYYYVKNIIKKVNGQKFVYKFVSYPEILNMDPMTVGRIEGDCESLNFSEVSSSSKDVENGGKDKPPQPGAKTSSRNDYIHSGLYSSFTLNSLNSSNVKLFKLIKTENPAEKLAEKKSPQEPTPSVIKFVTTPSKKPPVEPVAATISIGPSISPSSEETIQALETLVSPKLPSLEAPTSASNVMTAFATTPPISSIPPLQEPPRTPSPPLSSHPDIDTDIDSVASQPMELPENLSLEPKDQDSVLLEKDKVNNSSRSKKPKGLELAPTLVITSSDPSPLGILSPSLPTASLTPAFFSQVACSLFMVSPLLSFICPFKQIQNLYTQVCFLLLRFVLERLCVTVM
Conditions: protein: recombinant; tags: N-terminal GST; dsDNA, one strand shown. The method in brief: as §1

Test [7] deals with T4, ETV2 (Homo sapiens, UniProt O00321 1-342).
T4 sequence: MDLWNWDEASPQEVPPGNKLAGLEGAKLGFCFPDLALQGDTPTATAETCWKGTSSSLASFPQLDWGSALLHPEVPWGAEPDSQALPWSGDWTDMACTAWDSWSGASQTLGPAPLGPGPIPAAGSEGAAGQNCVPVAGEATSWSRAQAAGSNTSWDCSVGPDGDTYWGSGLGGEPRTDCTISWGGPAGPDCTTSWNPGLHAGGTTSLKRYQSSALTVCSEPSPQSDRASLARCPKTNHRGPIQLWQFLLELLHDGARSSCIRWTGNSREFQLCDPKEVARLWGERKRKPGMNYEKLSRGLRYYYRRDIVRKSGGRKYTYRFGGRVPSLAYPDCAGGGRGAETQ
The note with it: protein: recombinant; tags: N-terminal GST; dsDNA, one strand shown. Summed up:
as §1

Test [8] has as its target T5, ELF3 (Homo sapiens, UniProt P78545 1-371).
T5 sequence: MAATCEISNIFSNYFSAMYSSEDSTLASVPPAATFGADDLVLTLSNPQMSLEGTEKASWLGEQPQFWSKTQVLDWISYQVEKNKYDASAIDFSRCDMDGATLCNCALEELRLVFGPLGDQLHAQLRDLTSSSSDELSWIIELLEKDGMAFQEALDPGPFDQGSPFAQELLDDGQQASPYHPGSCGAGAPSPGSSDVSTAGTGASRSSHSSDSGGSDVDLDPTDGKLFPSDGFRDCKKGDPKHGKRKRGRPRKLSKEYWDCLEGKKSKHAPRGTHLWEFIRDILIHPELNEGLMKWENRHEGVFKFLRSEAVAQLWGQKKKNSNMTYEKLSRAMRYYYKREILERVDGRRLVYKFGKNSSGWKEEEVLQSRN
The note with it: protein: recombinant; tags: N-terminal GST; dsDNA, one strand shown. Summed up: as §1

Test [9] deals with CRX (Homo sapiens, UniProt O43186 1-299). The note with it: protein: recombinant; tags: N-terminal GST; dsDNA, one strand shown. The method in brief:
as §1

Test [10] has as its target ETV1 (Homo sapiens, UniProt P50549 1-477). The note with it: protein: recombinant; tags: N-terminal GST; dsDNA, one strand shown. The method in brief:
as §1

For test [11], the target named is T6, ERF (Homo sapiens, UniProt P50548 1-548).
T6 sequence: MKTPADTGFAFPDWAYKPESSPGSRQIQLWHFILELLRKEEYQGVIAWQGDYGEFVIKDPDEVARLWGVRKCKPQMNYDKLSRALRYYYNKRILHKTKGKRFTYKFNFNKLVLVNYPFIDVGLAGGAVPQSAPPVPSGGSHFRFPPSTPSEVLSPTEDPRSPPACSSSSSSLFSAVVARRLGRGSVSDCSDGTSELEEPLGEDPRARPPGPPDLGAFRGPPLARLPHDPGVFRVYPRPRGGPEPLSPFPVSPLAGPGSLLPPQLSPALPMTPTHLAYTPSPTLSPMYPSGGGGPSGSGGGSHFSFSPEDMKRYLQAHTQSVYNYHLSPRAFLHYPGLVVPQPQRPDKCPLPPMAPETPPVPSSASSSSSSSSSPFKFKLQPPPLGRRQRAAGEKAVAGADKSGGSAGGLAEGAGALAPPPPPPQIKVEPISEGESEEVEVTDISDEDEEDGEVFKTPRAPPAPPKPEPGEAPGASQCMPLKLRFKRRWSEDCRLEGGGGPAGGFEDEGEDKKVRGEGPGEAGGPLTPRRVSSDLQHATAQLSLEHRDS
Conditions: protein: recombinant; tags: N-terminal GST; dsDNA, one strand shown. Summed up:
as §1

Test [12] has as its target T7, ETV3L (Homo sapiens, UniProt Q6ZN32 1-361).
T7 sequence: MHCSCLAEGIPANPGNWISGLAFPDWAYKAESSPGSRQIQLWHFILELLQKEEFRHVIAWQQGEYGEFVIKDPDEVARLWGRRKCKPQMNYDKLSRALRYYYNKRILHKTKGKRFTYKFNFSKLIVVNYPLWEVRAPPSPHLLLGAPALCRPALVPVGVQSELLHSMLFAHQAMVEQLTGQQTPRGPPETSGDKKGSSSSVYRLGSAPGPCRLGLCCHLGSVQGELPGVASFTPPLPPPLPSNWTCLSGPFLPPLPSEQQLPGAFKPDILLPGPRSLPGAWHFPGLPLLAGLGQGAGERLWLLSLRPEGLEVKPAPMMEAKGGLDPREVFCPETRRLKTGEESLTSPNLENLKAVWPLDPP
Conditions: protein: recombinant; tags: N-terminal GST; dsDNA, one strand shown. The method in brief:
as §1

In test [13] the target is T8, ETS2 (Homo sapiens, UniProt P15036 1-469).
T8 sequence: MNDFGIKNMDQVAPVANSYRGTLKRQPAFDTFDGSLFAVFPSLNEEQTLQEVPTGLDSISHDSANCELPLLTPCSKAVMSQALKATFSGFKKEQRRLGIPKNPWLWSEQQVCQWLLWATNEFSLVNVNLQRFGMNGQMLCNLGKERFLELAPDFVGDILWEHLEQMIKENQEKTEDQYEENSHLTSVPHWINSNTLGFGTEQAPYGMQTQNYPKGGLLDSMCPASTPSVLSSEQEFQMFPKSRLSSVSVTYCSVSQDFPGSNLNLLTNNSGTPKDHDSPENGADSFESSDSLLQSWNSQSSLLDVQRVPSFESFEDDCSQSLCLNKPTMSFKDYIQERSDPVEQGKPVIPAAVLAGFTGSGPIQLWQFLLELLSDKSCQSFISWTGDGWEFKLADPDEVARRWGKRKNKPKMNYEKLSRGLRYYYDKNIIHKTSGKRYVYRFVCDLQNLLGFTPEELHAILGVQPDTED
The note with it: protein: recombinant; tags: N-terminal GST; dsDNA, one strand shown. The method in brief:
as §1

Test [14] addresses T9, SPDEF (Homo sapiens, UniProt O95238 1-335).
T9 sequence: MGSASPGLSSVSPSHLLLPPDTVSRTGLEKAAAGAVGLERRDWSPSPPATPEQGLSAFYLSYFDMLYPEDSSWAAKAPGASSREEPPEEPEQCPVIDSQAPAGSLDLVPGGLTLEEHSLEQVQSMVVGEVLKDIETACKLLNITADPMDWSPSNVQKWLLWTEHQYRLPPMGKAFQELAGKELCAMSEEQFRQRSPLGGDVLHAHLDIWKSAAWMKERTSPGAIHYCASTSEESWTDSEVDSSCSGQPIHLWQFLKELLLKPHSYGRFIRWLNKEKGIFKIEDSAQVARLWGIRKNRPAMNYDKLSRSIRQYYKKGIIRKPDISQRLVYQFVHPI
Conditions: protein: recombinant; tags: N-terminal GST; dsDNA, one strand shown. Summed up:
as §1

The target of test [15] is T10, ETV7 (Homo sapiens, UniProt Q9Y603 1-341).
T10 sequence: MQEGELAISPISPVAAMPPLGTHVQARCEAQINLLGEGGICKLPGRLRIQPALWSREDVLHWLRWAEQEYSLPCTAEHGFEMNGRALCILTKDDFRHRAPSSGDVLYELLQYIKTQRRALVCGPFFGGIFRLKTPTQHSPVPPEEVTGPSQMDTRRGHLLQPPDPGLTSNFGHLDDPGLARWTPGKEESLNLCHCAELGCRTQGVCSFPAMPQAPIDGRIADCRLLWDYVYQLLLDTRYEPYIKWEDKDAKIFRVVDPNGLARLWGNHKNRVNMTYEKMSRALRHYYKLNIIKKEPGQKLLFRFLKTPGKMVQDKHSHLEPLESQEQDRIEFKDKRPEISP
Conditions: protein: recombinant; tags: N-terminal GST; dsDNA, one strand shown. Summed up:
as §1

Test [16] has as its target T11, ELF5 (Homo sapiens, UniProt Q9UKW6-2 1-255).
T11 sequence: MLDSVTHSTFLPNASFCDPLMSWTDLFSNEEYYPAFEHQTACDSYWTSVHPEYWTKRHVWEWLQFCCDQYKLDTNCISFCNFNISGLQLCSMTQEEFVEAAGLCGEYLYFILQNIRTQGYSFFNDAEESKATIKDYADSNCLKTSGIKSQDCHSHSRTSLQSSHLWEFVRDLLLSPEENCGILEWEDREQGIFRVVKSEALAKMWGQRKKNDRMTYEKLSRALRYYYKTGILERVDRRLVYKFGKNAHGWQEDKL
The note with it: protein: recombinant; tags: N-terminal GST; dsDNA, one strand shown. Summed up: as §1

Test [17] addresses T12, ETV3 (Homo sapiens, UniProt P41162-2 1-143).
T12 sequence: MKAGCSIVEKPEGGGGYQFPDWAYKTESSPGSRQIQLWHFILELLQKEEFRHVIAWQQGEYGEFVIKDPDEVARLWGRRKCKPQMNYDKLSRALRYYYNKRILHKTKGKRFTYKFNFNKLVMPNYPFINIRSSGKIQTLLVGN
The note with it: protein: recombinant; tags: N-terminal GST; dsDNA, one strand shown. The method in brief: as §1

Test [18] addresses ETV6 (Homo sapiens, UniProt P41212 1-452). Conditions: protein: recombinant; tags: N-terminal GST; dsDNA, one strand shown. Summed up:
as §1

ETV6, sequence (P41212 whole entry): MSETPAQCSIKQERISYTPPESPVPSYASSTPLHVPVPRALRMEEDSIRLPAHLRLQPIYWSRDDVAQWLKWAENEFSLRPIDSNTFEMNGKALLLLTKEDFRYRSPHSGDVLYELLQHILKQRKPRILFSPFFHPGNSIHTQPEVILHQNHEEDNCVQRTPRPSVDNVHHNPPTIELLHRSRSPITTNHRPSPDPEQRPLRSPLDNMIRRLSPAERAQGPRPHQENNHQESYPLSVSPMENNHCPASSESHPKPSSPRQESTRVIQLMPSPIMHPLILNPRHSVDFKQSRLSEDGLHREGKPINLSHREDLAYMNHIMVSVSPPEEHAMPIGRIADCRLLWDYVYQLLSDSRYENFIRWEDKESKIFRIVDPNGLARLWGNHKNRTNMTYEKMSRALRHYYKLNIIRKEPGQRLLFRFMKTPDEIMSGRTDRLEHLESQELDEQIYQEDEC
CRX, sequence (O43186 whole entry): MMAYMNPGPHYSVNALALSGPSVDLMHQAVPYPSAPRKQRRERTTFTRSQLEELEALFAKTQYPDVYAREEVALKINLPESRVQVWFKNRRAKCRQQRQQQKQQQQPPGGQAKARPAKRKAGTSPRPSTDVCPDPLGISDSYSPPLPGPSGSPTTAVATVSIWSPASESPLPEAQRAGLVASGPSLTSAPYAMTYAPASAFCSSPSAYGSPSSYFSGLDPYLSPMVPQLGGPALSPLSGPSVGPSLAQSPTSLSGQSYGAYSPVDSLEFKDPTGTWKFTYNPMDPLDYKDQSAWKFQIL
ETV5, sequence (P41161 whole entry): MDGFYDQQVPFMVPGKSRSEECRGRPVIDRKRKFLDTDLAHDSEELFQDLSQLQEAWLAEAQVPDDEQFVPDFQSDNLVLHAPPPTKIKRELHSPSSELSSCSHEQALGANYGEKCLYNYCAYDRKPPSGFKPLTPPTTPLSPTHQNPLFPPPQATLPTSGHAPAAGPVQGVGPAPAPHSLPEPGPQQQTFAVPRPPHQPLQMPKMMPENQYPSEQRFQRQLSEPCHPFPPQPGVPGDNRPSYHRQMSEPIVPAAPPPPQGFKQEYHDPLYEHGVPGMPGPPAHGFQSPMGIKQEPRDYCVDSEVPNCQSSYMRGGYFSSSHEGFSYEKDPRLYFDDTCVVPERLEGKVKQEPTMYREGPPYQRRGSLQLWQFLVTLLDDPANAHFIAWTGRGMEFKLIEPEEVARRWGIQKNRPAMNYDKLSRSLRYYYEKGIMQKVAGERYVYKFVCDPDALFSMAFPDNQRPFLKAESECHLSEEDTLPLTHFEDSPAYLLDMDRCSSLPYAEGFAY
ETV1, sequence (P50549 whole entry): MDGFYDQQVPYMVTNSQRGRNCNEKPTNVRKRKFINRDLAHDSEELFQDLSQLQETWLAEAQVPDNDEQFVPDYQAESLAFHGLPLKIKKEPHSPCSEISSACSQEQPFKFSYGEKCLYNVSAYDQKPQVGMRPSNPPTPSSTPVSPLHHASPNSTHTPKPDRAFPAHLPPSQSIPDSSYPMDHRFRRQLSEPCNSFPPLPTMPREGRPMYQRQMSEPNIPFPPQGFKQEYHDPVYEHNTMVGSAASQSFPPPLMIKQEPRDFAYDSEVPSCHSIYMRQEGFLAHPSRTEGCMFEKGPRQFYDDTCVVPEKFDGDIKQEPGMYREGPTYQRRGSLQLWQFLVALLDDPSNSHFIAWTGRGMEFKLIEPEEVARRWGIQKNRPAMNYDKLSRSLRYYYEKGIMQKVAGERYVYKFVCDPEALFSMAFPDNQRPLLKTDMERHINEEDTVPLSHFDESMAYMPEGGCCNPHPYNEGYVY
ELF4, sequence (Q99607 whole entry): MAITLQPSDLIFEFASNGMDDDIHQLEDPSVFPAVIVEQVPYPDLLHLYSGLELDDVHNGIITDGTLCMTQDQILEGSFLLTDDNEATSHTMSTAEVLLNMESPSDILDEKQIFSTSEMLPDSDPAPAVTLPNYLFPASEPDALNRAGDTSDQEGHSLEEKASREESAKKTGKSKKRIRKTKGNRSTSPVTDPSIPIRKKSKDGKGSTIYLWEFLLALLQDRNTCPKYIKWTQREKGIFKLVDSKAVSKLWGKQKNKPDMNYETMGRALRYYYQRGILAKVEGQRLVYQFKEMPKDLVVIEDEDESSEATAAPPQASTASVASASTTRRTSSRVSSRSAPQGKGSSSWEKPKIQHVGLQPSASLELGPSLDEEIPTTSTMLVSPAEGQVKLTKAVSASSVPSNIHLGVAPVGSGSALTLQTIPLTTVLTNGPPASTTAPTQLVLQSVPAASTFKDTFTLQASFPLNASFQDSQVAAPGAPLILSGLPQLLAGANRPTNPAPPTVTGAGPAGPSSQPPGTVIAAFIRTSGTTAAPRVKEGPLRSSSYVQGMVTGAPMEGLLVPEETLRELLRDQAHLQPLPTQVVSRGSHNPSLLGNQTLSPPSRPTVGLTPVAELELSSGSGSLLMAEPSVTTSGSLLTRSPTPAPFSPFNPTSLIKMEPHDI
HSF1, sequence (Q00613 whole entry): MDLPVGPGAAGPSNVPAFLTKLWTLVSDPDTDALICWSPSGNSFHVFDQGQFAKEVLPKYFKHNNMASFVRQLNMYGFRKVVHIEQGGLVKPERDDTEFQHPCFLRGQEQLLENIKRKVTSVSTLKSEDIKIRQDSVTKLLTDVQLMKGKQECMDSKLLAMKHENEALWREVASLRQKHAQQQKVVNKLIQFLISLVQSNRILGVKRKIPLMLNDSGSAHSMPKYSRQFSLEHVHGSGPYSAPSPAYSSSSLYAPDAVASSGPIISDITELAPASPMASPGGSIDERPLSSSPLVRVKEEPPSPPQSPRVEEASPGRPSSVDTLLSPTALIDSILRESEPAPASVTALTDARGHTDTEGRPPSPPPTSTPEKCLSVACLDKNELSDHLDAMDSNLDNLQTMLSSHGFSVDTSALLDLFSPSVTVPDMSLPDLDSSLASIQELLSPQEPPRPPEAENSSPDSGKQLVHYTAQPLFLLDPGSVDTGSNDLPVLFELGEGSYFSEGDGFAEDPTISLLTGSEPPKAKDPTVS

GATGTA: the binding signal in [1] is 1.4 fold enrichment (6-mer frequency, TF over GST control); in test [2] it was 1.37 fold enrichment (6-mer frequency, TF over GST control); in test [3], 1.01 fold enrichment (6-mer frequency, TF over GST control); in test [4], 1.12 fold enrichment (6-mer frequency, TF over GST control); in test [5], 1.33 fold enrichment (6-mer frequency, TF over GST control); in [6], 1.28 fold enrichment (6-mer frequency, TF over GST control). For the same sequence, the binding signal in test [7] is 1.18 fold enrichment (6-mer frequency, TF over GST control); in [8], 1.53 fold enrichment (6-mer frequency, TF over GST control); in [9], 1.06 fold enrichment (6-mer frequency, TF over GST control); in test [10] it was 1.33 fold enrichment (6-mer frequency, TF over GST control); in [11], 1.18 fold enrichment (6-mer frequency, TF over GST control); in test [12], 1.39 fold enrichment (6-mer frequency, TF over GST control). The binding signal is 1.49 fold enrichment (6-mer frequency, TF over GST control) in test [13]; 2 fold enrichment (6-mer frequency, TF over GST control) in [14]; 1.43 fold enrichment (6-mer frequency, TF over GST control) in test [15]; 1.38 fold enrichment (6-mer frequency, TF over GST control) in test [16]; 1.39 fold enrichment (6-mer frequency, TF over GST control) in test [17]; 1.35 fold enrichment (6-mer frequency, TF over GST control) in [18].
